Data published in the supplement of paper PMC6555819.

system: RARg homodimer (NR concentration 270 nM); assay: PBM binding z-score (relative to random genomic background probes); higher = stronger binding; sequences stand for … in GC…GCGATTGACAGCGTAGAATGAAGG
Summary of the method: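 The probes on custom Agilent 4×180K protein-binding microarrays were double-stranded, with 34-nt variable regions bearing direct-repeat seeds, single-nucleotide variants, half-site ablations and random human genomic background sequences. Incubation lasted 1 h with ligand-free nuclear receptor dimers in PBS pH 7.4, 2% milk, 0.02% Triton X-100, 1 mM DTT, 0.2 mg/mL BSA and 0.4 mg/ml salmon testes DNA. Antibodies against each partner (one per run) detected bound dimers, and fluorescence scans were regression-normalized. Binding z-scores take the random background probes as reference.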

| Sequence | PBM binding z-score |
| --- | --- |
| TCTCGGAGGACACGAAAGGCCAGAGCTCGACATC | 1.9 |
| TGTCAAAGTTCAAAGGTAACGGAAGTATCCACAC | 5.94 |
| GCTGCTAGATCAGGTTGGTCAGCTAACGGGTACG | -0.66 |
| TCATATAGGTAAATCCTAGGTGAAAGTCCGATCT | 0.396 |
| GCTTACGGGTCAAAGGCTATAGCATGAATAGAAT | 4.31 |
| TCAAGTAGGTTAGGGGCATTCAGAATGGCGTCGA | 0.56 |
| ATCTCAAGGTAACAAGTTCAGTGAAAGAGAGGAC | 1.79 |
| CCGACTGGGGCAGAAAGGTTACTATACCATCCGG | 1.23 |
| CTCGAAAGGTCGTGCTCAGGTGCGTATACCAAAC | 3.38 |
| CCGACTGGGGCATAAGGGTACCATAAGCCAGCCC | 0.239 |
| TGTCAAAGTTGAAAGGTAACGTAAGTATCCACAC | 1.4 |
| TCGAGTAGGTAAGGGGCATTCAGAATGGCGTCGA | -0.0823 |
| CCTACTGGGCCATTCAGAGGTCATTGGTCATATG | 2.64 |
| CAAACTAGGTCAAAGTCAAAGTCGGTTTGTGCCA | 4.41 |
| CAAACTAGGTCAAGAGGTCAACGTCCGCTTCCCG | 7.74 |
| CATACAGGGTCAGCTAGGCCAGAGTCGGGACGGC | 4.67 |
| GCTTGTATATCAAGGTTAAGAAAGACTAAGCTAA | 0.28 |
| ATATGTAGGTTAGCGGGTCATTCAGTTTGCGCAT | 2.37 |
| CGTCCAAGGTCGATGCTAGGTCAGTGAAAGCATT | 2.78 |
| GCAGACAGGTGAAACGCAGGTTACTCAGGGTGGC | 0.458 |

| Sequence | PBM binding z-score |
| --- | --- |
| CGTCCAAGGTCATAGTAGGTCAGTGAAGACAGAT | 6.44 |
| ATCTCTAGGTAAGACTCAGTTCTGTGAAGAACGC | 0.0813 |
| TCTCCTAGGTCAACGATGGTCAGCTAATCTGCTA | 5.72 |
| GGAATGAGGGCATTCGAGTTGATAGCATGGCGAT | 1.22 |
| GGAACGAGGGCAAGTTGAGAGCAGAGTTTGATGG | 2.21 |
| TCTTGTAAATCAACAGGAGGTTAAGAAAGATCGA | 0.518 |
| CTACCAAGGTGAACAAGATCGTTGATTACTATTC | 0.995 |
| ATCTGTAGGTAACAAGTTCAGTGAAAGAGAGGAC | 1.42 |
| CCGAGCAGGTTATGGGGCATTCAGGCAACGGTGA | 0.573 |
| GGAACGTGGGCAAGTTGATAGCAGAGTTTGATGG | -0.279 |
| TCGGGTAGGTTAGGGGCATTCAGAATGGCGTCGA | 1 |
| ACTGGGAGGACAAAGGTCAGAGCTACGCCAGTGA | 5.14 |
| CGTCCAAGGTCTATGCTAGGTCAGTGAAAGCATT | 1.37 |
| TCGAGAAGGTTACCAATGGGGCATTCAGCTTTCT | 1.19 |
| GCATATAGGTAATACAAGCTGAAAGTCCGATTGT | 0.41 |
| TCTTGTAGATCAACAAGAGGTTAAGAAAGATCGA | 0.53 |
| ACTAGCAGGCCATGGGTCACTCAAGATTAGTCCG | 2.07 |
| CGAACTAGGTAAGAACAGGACAGTGAAGGATGAT | 0.345 |
| ACTAGTTCGTCAGCTGAGGTCACACACAATTCGG | 3.93 |
| TAGCCTGGGTCATTGGGCCAGTATAGTACGCATC | 3.47 |
